# Screens as filed in PubChem.
# PKA-R2B act – activates the human PKA-R2B holoenzyme complex. PKA-R2B holoenzyme dissociation, Cy5-IP20 fluorescence polarization; R2B truncated from residue 108, S112A mutant; 0% DMSO only, 100% 113 µM cGMP. AID 504700. activation, % at 11.4 µM. 0.079% of 340,000 active;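 active = activation above a cutoff set at the mean over all compounds plus 3 SD, cut at about 18% in these data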;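 note: higher means more holoenzyme dissociation and a rise in polarization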
# eLon inh – E. coli protease La inhibition. P0A9M0. purified E. coli Lon protease, fluorescence polarization. inhibition, % at 7.94 µM. 0.42% of 360,000 active. AID 602123; in the data active = inhibition above about 13%, passing the limit was not always enough;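 note: 0% = enzyme with probe and DMSO and 100% = no enzyme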
# IDE cell inh – inhibits human insulin-degrading enzyme in HEK cells; P14735; FAbetaB cleavage, fluorescence polarization; inhibition, % at 5.59 µM; 0.41% of 320,000 active; AID 434962;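 active = percent inhibition above the average of all tested compounds plus 3 SD, set per screening campaign, cut at about 16% in these data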;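 note: IDE supplied by intact live HEK cells; FP after avidin binding of uncleaved biotin substrate so inhibition keeps polarization high; 0% = DMSO wells and 100% = 60 µM reference IDE inhibitor Ii1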
# Rin1 Abl inh – blocks binding of human Rin1 to Abl. TR-FRET Rin1/Abl binding, biochemical. P00519+Q13671. AID 588664. inhibition, % at 7.35 µM. 0.4% of 360,000 active; in the data active = inhibition above about 5%, passing the limit was not always enough
# PKA-R1A activ – activators of PKA-R1A complex; PKA-R1A dissociation, Cy5-IP20 fluorescence polarization; scaled: DMSO 0%, 113 µM cGMP 100%; 0.083% of 340,000 active; P00514+P68181; AID 504707; activation, % at 11.4 µM;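 active = percent activation above the mean of all tested compounds plus 3 SD, cut at about 19% in these data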;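 note: higher means more PKAc released from R1A so a rise in polarization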
# IDE cell activ – activators of human insulin-degrading enzyme in cells; HEK cells, FAbeta-B cleavage, fluorescence polarization; 0% vehicle, 100% cell-free pure enzyme wells; P14735; activation, % at 5.96 µM; 0.073% of 340,000 active;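 active = activation above the mean of all tested compounds plus 3 SD, set per screening campaign, cut at about 17% in these data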
# eLon confirm – E. coli Lon inhibition confirmation | AID 602230 | shares compounds with eLon inh | inhibition, % at 7.94 µM | purified E. coli Lon, fluorescence polarization | 31% of 1,400 active; in the data active = inhibition above about 16%;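 note: 0% = enzyme with probe and DMSO and 100% = no enzyme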
# * = called active by the depositor; i = inactive; . = no result shown; + = active, no number. In the library only some 1.3% were active in any assay of this set; here they are far more common.
SMILES,PKA-R2B act,eLon inh,IDE cell inh,Rin1 Abl inh,PKA-R1A activ,IDE cell activ,eLon confirm
CCn1c(CSc2nccn2C)nc2cc(C(=O)O)ccc21,-13,32*,2,1,-7,2,-7
O=C(Nc1ccc2c(c1)OCCO2)C1CCCN(S(=O)(=O)c2cccc3nsnc23)C1 (stereo unspecified),-4,1,8,-5,-17,4,.
COc1ccc(NC(=O)C2(C)CCCN2C(=O)C(C)C)cc1OC (stereo unspecified),.,-7,.,2,.,.,.
CCOc1cc(-c2ccc(N)c(OCC)c2)ccc1N,-6,52*,3,0,-4,2,98*
COC(=O)c1c(C)c2c(C)cc3ccccn3c-2c1C(=O)OC,-12,45*,2,-5,-6,3,-6
FC(F)(F)c1nc2nc(Cl)c(Cl)nc2n1CCCN1CCOCC1,-4,31*,.,-5,-6,.,9
O=C(Cc1cccc([N+](=O)[O-])c1)Nc1cccc(C(=O)N2CCOCC2)c1,8,1,3,1,7,-3,.
O=C(Nc1ccc2oc(-c3ccncc3)nc2c1)c1ccc2c(c1)OCO2,-10,8,9,-7,-2,-15,.
CCC(C)CCCCNC1=NCCS1 (stereo unspecified),2,3,4,-1,-5,7,.
Cc1ccc(C2N(c3ccccc3)C(=O)N3CCCN23)cc1 (stereo unspecified),-7,36*,8,0,-5,1,-11
C/C(=N\NC(=O)CC1N=C(Cc2ccccc2)NNC1=O)c1ccncc1 (stereo unspecified),7,-1,-11,-1,-2,3,.
CCC(=O)N(Cc1ccc(C)cc1)Cc1cc2cc3c(cc2[nH]c1=O)OCO3,-7,21*,-4,-5,-3,-3,4
Cc1cc(C)nc(/N=C2\NC(=O)CC3C(=O)NCCN23)n1 (stereo unspecified),7,-6,3,-3,7,0,.
CN(CC(=O)NCC1CCCO1)S(=O)(=O)c1cc(Cl)ccc1Cl (stereo unspecified),-6,-3,-3,-2,1,-1,.
C[N+]1(CC(=O)OC2CCCCCCCCCCC2)CCCC1,4,6,3,1,-9,2,.
Cc1ccc(C(=O)NCCc2ccc(F)cc2)s1,-4,14*,-1,2,-19,10,-7
Cc1onc(-c2c(F)cccc2Cl)c1C(=O)ONC(=O)c1ccco1,-2,17*,3,2,4,2,6
Cc1c(OC(C)C(=O)NCc2ccccn2)ccc2c3c(c(=O)oc12)CCC3 (stereo unspecified),-2,-2,2,1,9,5,.
CN(C)c1ccc(/C=N/NC(=O)c2ccc(CN3C(=O)c4cccc5cccc3c45)cc2)cc1,.,.,-1,.,.,.,.
CN(C)S(=O)(=O)n1cc(/C=C(\NC(=O)c2ccccc2Cl)C(=O)NCCN2CCOCC2)c2ccccc21,4,3,1,-2,4,-2,.
O=C1CCC(C(=O)N2CCCC(C(=O)c3ccc4ccccc4c3)C2)=NN1 (stereo unspecified),-6,13*,15,0,-15,-7,-7
COC(=O)c1ccc(/C=C2\Oc3ccccc3NC2=O)cc1,-5,-3,1,-1,-6,-1,.
Cc1cccnc1NC(=O)c1ccc(OCC2CCCO2)cc1 (stereo unspecified),-1,-3,-6,-1,-4,0,.
O=c1oc2cc(O)ccc2cc1-c1nc2ccccc2o1,.,-64,.,-1,.,.,.
Cc1cc(C)n2nc(SCc3cc(=O)oc4ccc5ccccc5c34)nc2n1,2,14*,5,-3,-7,-3,-12
SMILES,PKA-R2B act,eLon inh,IDE cell inh,Rin1 Abl inh,PKA-R1A activ,IDE cell activ,eLon confirm
O=C(NCCCN1CCCC1)c1cc2c(Cl)nc3ccccc3c2s1,1,-8,0,-8,-11,3,.
Cc1ccc(NC(=O)CC2SC3=NCCCN3C2=O)c(C)c1 (stereo unspecified),-5,64*,-2,-7,-2,-5,17*
CCOc1ncccc1C(=O)OCC(=O)Nc1cc(S(=O)(=O)N(CC)CC)ccc1C,10,13*,4,-1,-12,1,-2
CSCCC(NC(=O)c1ccco1)C(=O)N1CCCCCCC1 (stereo unspecified),5,21*,-5,-2,-8,-1,15
Cc1cc2nc3c(=O)[nH]c(=O)[nH]c3nc2c([N+](=O)[O-])c1N,12,95*,.,-4,-3,21*,182*
Cc1ccccc1N=Cc1cccc(O)c1O,0,15*,-5,-1,9,-6,30*
CCCCC1=CC2=C(c3ccco3)C(=O)C(C)(OC(=O)c3ccc(OC)cc3)C(=O)C2=CN1C(CO)CO (stereo unspecified),-1,31*,-2,-4,1,5,5
CC(=O)/C(C[N+]1(C)CCCCC1)=N\O,1,23*,-4,1,0,10,-2
CN(C)c1ccc2nc3ccc(=[N+](C)C)cc-3sc2c1,-912,5,-2,-35,-915,0,.
C#CCNC(=O)C1=C[C@@H](c2coc3ccccc3c2=O)C[C@@H](OCCCCO)O1,-7,19*,-2,6,-8,7,29*
Cc1onc(-c2ccccc2Cl)c1C(=O)NCc1ccc2c(c1)cc(C)n2C,-4,36*,0,-22,-14,-5,15
CC(=O)c1cccc(NC(=S)NCCc2ccc(Cl)cc2)c1,7,2,5,-1,3,4,.
Cc1c(N)cc(N)cc1C(=O)O,-10,61*,-4,-4,-10,3,14
CC(C)c1ccc(CC(=O)N2CCC2(C)C(=O)NCCC#N)cc1 (stereo unspecified),.,-7,.,-3,.,.,.
COc1ccccc1N1CCN(C(=O)c2ccc3c(c2)CCN3S(=O)(=O)c2ccccc2)CC1,-9,-12,0,3,-3,4,.
c1ccc(CSc2nnnn2-c2ccc3c(c2)OCCO3)nc1,-4,30*,3,3,-12,-1,-4
COc1cccc(C2=CC(c3ccc(OC)c(OC)c3OC)n3nnnc3N2)c1 (stereo unspecified),0,1,-1,0,-4,0,.
